Compounds with a hit are over-represented: about 28% of the library has one in this group of screens.
CYP2C9 inhib: blockers of cytochrome P450 2C9 activity – biochemical, luminescence, ADME assay, primary screen. P11712. CYP2C9 Supersomes, luciferin-H conversion. inhibition, % at 5 µM. 20% of 96,000 active. AID 777, 2007;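 active = blocking of liver enzyme CYP2C9 beyond about 50% at 5 µM, limit read from the data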
CYP2C9 act: human CYP2C9 activators, primary screen, biochemical, luminescence. Cytochrome P450 2C9 (Homo sapiens), P11712. recombinant CYP2C9, luciferin-H conversion; stronger effect = higher value; factor 1 = untreated enzyme, 0 = blocked. activation factor at 5 µM. 1.4% of 96,000 active;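 active = activation factor of 2 or more for CYP2C9 at a 5 µM dose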
CYP2C19 inhib: blockers of cytochrome P450 2C19 activity – biochemical, luminescence, ADME assay, primary screen; 21% of 96,000 active; inhibition, % at 5 µM; P33261; CYP2C19 Supersomes, luciferin-H EGE luminescence, 30 min;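 active = CYP2C19 inhibition above a set limit at 5 µM in the primary screen, cut at about 50% in these data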
CYP2C19 activ: human CYP2C19 activators, primary screen, biochemical, luminescence. activation factor at 5 µM. recombinant CYP2C19, luciferin-H EGE luminescence; stronger effect = higher value; 0 = fully inhibited enzyme, 1 = untreated enzyme. 96,000 tested, under 10 active. AID 1025, 2008. Cytochrome P450 2C19 (Homo sapiens), P33261;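 active = activation factor of at least 2 at 5 µM in the primary screen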
PTK2B oligo ant: antagonists of Pyk2 self-association, primary screen, Q293 cells, FERM NanoBiT luminescence, HTS | z-score (the deposit names both 25 µM and 10 µM) | AID 1347419, 2020 | 0.83% of 99,000 active | stronger effect = lower value;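 active = Z-score of -3 or lower, scaled per plate to the spread of control and sample wells; inactive = z-score above -3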;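 also: negative z-score means lost luminescence so less FERM oligomerization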
Hits are given with their value; 0 = inactive; - = no result shown.

SMILES	CYP2C9 inhib	CYP2C9 act	CYP2C19 inhib	CYP2C19 activ	PTK2B oligo ant
CCOC(=O)c1c(NC(=O)CSc2nc3c(c(=O)n(C)c(=O)n3C)n2CC)sc(C)c1C	90.3	0	51.5	0	0
COc1ccc(C(=O)N(CC(=O)NC(C)(C)C)c2ccc3c(c2)OCCO3)cc1OC	0	0	0	0	0
COc1ccc(S(=O)(=O)N2CCC(NC(=O)Nc3ccc(C)cc3)CC2)cc1	0	0	0	0	0
COc1ccc(CCNC(=O)C(=O)N2CCCCC2)cc1OC	-	-	-	-	0
COc1ccc(Nc2nccc3c2nnn3C)cc1	0	0	0	0	0
N#CCCCCN1c2cccc3cccc(c23)S1(=O)=O	0	4.9	85.3	0	0
COCCSc1ccccc1C(=O)Nc1cc(C)on1	0	0	0	0	0
CCCS(=O)(=O)N1CCN(C(=O)COc2ccccc2)CC1	0	0	59	0	0
CCN(Cc1ccncc1)S(=O)(=O)c1ccc(C(C)=O)cc1	87	0	91	0	0
O=S(=O)(Nc1ccc2oc(-c3ccccc3)nc2c1)c1ccccc1	94	0	93	0	0
O=C(CSc1nc2ccccc2c(=O)n1Cc1ccc(C(=O)NC2CC2)cc1)NCc1ccco1	53.3	0	0	0	0
COc1ccccc1NC(=O)CSc1nnnn1C	0	0	0	0	0
O=C(Nc1ccccn1)[C@@H]1CCC(=O)N1C(=O)OCc1ccccc1	0	0	0	0	0
O=S(=O)(Cc1ccccc1Cl)N1CCCCC1	0	0	60	0	0
O=C(CCSc1nc(-c2ccco2)cc(C(F)(F)F)n1)N1CCCc2ccccc21	92	0	96	0	0
O=C(c1ccco1)N1CCN(C(c2cccs2)c2sc3ncnn3c2O)CC1 (stereo not drawn)	0	0	52	0	-
COc1cc(C(=S)N2CCCCC2)ccc1OCC(=O)N1CCCC1	0	0	0	0	0
O=C(NCC(c1cccnc1)N1CCN(c2ccccc2)CC1)c1ccco1 (stereo not drawn)	-	-	-	-	0
CCC(=O)N1CCN(c2ccc(Cl)cc2NC(=O)Cc2ccc(Cl)cc2)CC1	0	0	51	0	0
CCOC(=O)C1CCCN(c2cc(=O)n(-c3ccccc3Cl)c(=O)[nH]2)C1 (stereo not drawn)	0	0	0	0	-
c1ccc(Cn2nnc3c(N4CCCCCC4)ncnc32)cc1	70.7	0	0	0	-
Cn1c(=O)c2c(nc(N/N=C/c3ccc(OC(=O)c4ccco4)cc3)n2Cc2ccccc2Cl)n(C)c1=O	-	-	-	-	0
Cc1nnc(SCCn2c(N3CCCC(C)C3)nc3c2c(=O)n(C)c(=O)n3C)s1 (stereo not drawn)	0	0	0	0	-
Cc1ccc(C)c(-n2nnnc2SCC(=O)Nc2c(C)n(C)n(-c3ccccc3)c2=O)c1	0	0	0	0	0
CC(C)(C)C1CCC(OC(=O)c2ccncc2)CC1 (stereo not drawn)	94	0	99	0	0
SMILES	CYP2C9 inhib	CYP2C9 act	CYP2C19 inhib	CYP2C19 activ	PTK2B oligo ant
COc1cc(OC)c(NC(=O)CCc2nc(-c3ccc(C)cc3)no2)cc1Cl	78.3	0	0	0	0
CCCc1ccc(Oc2c(-c3ccc(O)c(C)c3O)n[nH]c2C)cc1	98	0	100	0	0
O=C(NNC(=O)c1sccc1-n1cccc1)c1ccc(Cl)cc1	0	2.7	0	0	0
O=C1CCSc2ccc(Cl)cc2N1Cc1ccccc1	0	0	66	0	0
Cc1ccc(S(=O)(=O)Nc2cc(C(C)C)c(O)cc2C)cc1	0	0	84	0	0
CCOC(=O)CSc1nc2ccc(S(=O)(=O)N3CCOCC3)cc2[nH]1	0	0	0	0	0
Cc1nnc(SCCn2c(N(C)Cc3ccccc3)nc3c2c(=O)[nH]c(=O)n3C)s1	0	0	0	0	-
CS(=O)(=O)NCCSCc1ccc(Cl)cc1	0	0	0	0	0
Cc1cc(C)n(C(=O)c2ccc(Cn3nc(C)c(Br)c3C)o2)n1	-	-	-	-	0
COC(=O)c1cccc(COC(=O)c2ccccc2NC(=O)c2ccco2)c1	0	0	0	0	0
Cc1cc(C)n(C(=O)CN2C(=O)c3ccccc3C2=O)n1	0	0	0	0	0
COc1ccc(C(=O)Nn2c(SCC(=O)c3ccc(Cl)cc3)nc3ccccc3c2=O)cc1	81.6	0	0	0	0
CCC(=O)c1ccc(OCC(O)Cn2cnc3ccccc32)cc1 (stereo not drawn)	0	0	0	0	0
O=C(c1ccco1)N1N=C(c2cccs2)CC1c1ccc(F)cc1 (stereo not drawn)	0	0	0	0	0
O=C(NCCCn1ccnc1)c1cn(-c2ccccc2)nc1-c1ccccc1	94	0	64	0	0
O=C(CSCc1ccccc1)NNC(=S)Nc1cccc(Cl)c1Cl	87	0	0	0	0
C=CCN=C(NC#N)SCc1ccccc1Cl	0	0	89.4	0	0
COC(=O)C1C(=O)c2c([nH]c(C(=O)OCCOC(C)C)c2C)CC1C (stereo not drawn)	59.2	0	0	0	-
CCOC(=O)Cc1csc(NC(=O)COc2ccccc2)n1	55	0	0	0	0
Cc1[nH]c2ccccc2c1C(=O)CN1C(=O)NC2(CC(C)CC(C)(C)C2)C1=O (stereo not drawn)	-	-	-	-	0
COc1cccc2c(=O)n(CC(=O)Nc3ccc(F)cc3F)ccc12	0	0	56	0	-
COc1ccc(N2CCN(c3oc(COc4ccc(Cl)cc4Cl)nc3C#N)CC2)cc1	0	0	0	0	0
CCCCNC(=O)CC1N=C2c3ccccc3N=C(SCC(=O)Nc3ccc(OC)cc3)N2C1=O (stereo not drawn)	60	0	0	0	0
Cc1cc(C)nc(-n2nc(C)cc2NC(=O)COC(=O)CCC(=O)c2cccs2)n1	0	0	0	0	0
O=S(=O)(c1cccs1)N1CCN(C/C=C/c2ccccc2)CC1	74	0	86	0	0
Cc1cccc(C)c1N1C(=O)CC(N(O)c2ccccc2)C1=O (stereo not drawn)	0	0	97.3	0	0
COCCSc1ccccc1C(=O)Nc1cccnc1	0	0	0	0	0
CCC(C)NC(=O)c1ccccc1NC(=O)CN1C(=O)c2ccccc2S1(=O)=O (stereo not drawn)	84.6	0	0	0	-
Cc1ccc(C(C(=O)NC2CCCC2)N(C(=O)c2csnn2)C2CCCC2)o1 (stereo not drawn)	0	0	64.0	0	0
